HT1080-NT tox: kills 2HG-producing HT-1080-NT fibrosarcoma cells; AID 686970; HT-1080-NT fibrosarcoma viability, CellTiter-Glo ATP luminescence, 48 h; 360,000 compounds, 1.6% hits; Potency, µM (top dose mostly 46.1 µM), without a hit: top-dose activity, negative = less viability, actives largely listed as cytotoxic;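 also: NT is the 2HG producing partner of a matched IDH1 knockdown line; 0% = DMSO-treated cells and -100% = media-only wells without cells; nearly all actives have a fitted effect of over 55% in size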
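Viability of the 2HG-overproducing fibrosarcoma line after 48 hours of compound exposure at 37 degrees C was determined by luminescence with CellTiter-Glo, and concentration-effect curves were then fitted and categorized.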
KB-V1 MDR tox: kills drug-selected multidrug resistant KB-V1 cells. 400,000 compounds, 3.4% hits. KB-V1 MDR cells viability, CellTiter-Glo, 72 h. Potency, µM (titrated, usually from 46.1 µM), hits mostly cytotoxic. AID 1347076; also: % is scaled to controls: 0 for no effect and ±100 for the full control effect; nearly all actives have a fitted effect of over 60% in size
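Cytotoxicity toward P-gp-expressing KB-V1 cells was determined as loss of CellTiter-Glo luminescence after 72 h at 37 degrees C. Compounds were tested in quantitative HTS format across a concentration range, with curves fitted to normalized data.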
SW480 rerep: inducers of DNA re-replication in SW480 colon cancer cells; 340,000 compounds, 1.8% hits; SW480 DNA re-replication, Hoechst DNA content imaging, 48 h; Potency, µM (doses to about 46.1 µM), for the others: at the highest dose re-replication activation, hits mostly activators; also: % of control where 0% means no effect; nearly all actives have a fitted effect of over 55% in size
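Per well, 250 cells were exposed to pinned compound for 48 hr. Nuclear DNA was visualised with Hoechst (40 min, 37 C) and total object intensity recorded by fluorescence scanning.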
KB-3-1 cytotox: kills parental KB-3-1 adenocarcinoma cells | KB-3-1 viability, CellTiter-Glo ATP luminescence, 72 h | 400,000 compounds, 1.4% hits | AID 1347075 | Potency, µM (top dose mostly 46.1 µM), most hits filed as cytotoxic; also: % is scaled to controls: 0 for no effect and ±100 for the full control effect; nearly all actives have a fitted effect of over 60% in size
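Viability of parental KB-3-1 cells, measured by CellTiter-Glo luminescence, followed a 72 h incubation at 37 °C with pinned compounds in phenol-red-free DMEM containing 10% FBS.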
MCF10A rereplic: inducers of DNA re-replication in MCF 10A breast cells. AID 624296. MCF 10A DNA re-replication, Hoechst nuclear intensity, 48 h. Potency, µM (titrated, usually from 46.1 µM), for inactives: at the top dose activity, positive = re-replication, hits mostly activators. 350,000 compounds, 2.9% hits; also: % of control where 0% means no effect; nearly all actives have a fitted effect of over 50% in size
HT1080 IDH1KD tx: HT-1080 IDH1 knockdown cell toxicity (counter line); AID 686971; 360,000 compounds, 2% hits; Potency, µM (series often up to 46.1 µM), for inactives: at the top dose activity, negative = toxicity, most hits filed as cytotoxic; HT-1080 IDH1 knockdown viability, ATP luminescence, 48 h;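 also: 0% = DMSO wells and -100% = cell-free medium wells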
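Assay cells: HT-1080 with IDH1 knockdown, 750 per well, RPMI/5% FBS. Exposure: 48 h at 37 °C following 2 h pre-incubation. Read: CellTiter-Glo luminescence; fitted concentration-response, curve class assigned.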
An asterisk follows results filed as active; i = inactive; ? = inconclusive; · = no result given; [ ] = remark or other dose. Hits are enriched below; roughly 8% of the tested compounds scored in any of these assays. Calls follow the shape of the dose curve; as a rule, active = well fitted curve in the direction sought with a large enough effect; inconclusive = small, poorly fitted or top-dose-only effect, or another doubt; inactive = no such curve, though single readings can be large; an effect the other way counts as inactive or inconclusive. Potency is read from the fitted curve at half-maximal effect.

SMILES	HT1080-NT tox	KB-V1 MDR tox	SW480 rerep	KB-3-1 cytotox	MCF10A rereplic	HT1080 IDH1KD tx
S=C1SCN(Cc2cccnc2)CN1Cc1ccccc1	?	i	11%	i	85%	21µM*
CCc1sc(N2C(=O)C3C4CCC(C4=C(C)C)C3C2=O)nc1-c1ccccc1 (centres undefined)	-28%	12µM*	0%	i	?	-22%
CC(C)(C)NC(=O)CSc1nc(Cc2ccccc2)nc2ccccc12	-2%	i	2%	i	0.65µM*	-18%
CCc1ccc(NC(=O)Cn2cnc3nc4c(cc3c2=O)CCCC4)cc1	·	i	·	i	·	·
COc1ccc(/C=C/C(=O)c2c(C)nc3ccccn23)cc1	16%	?	0%	i	9%	16%
CCOC(=O)NC(=O)CSc1nnnn1-c1ccc(C)cc1	11%	i	-9%	i	0%	2%
CCc1ccc(C(=O)CC2(O)C(=O)N(CCc3ccccc3)c3ccc(Cl)cc32)cc1 (centres undefined)	·	i	·	i	·	·
Cn1cccc1/C=C1\CC(C(C)(C)C)C/C(=C\c2cccn2C)C1=O (centres undefined)	5%	4.1µM*	?	?	3.7µM*	-3%
Cc1noc(C)c1C(=O)Nc1sc2c(c1C(N)=O)CCC2	9%	i	-7%	i	-3%	12%
CCC(C)c1ccc(S(=O)(=O)N2CCN(CC(O)CN3CCOCC3)CC2)cc1 (centres undefined)	4%	5.8µM*	-6%	i	9%	0%
COc1ccc(-c2cc(C)no2)cc1S(=O)(=O)Nc1c(C)cc(C)cc1C	·	i	·	i	·	·
O=C(NC(=S)N1CCCCC1)C12CC3CC(CC(C3)C1)C2	12%	i	0%	i	1%	7%
CC(=NNC(=O)c1ccncc1)c1ccccc1O	?	i	0.58µM*	?	18µM*	?
CN(C(=O)c1ccc2c(c1)N(Cc1ccccc1F)C(=O)c1ccccc1S2(=O)=O)C1CCCCC1	·	?	·	i	·	·
CCOc1ccc(NC2=C(OC)C(=O)c3ccccc3C2=O)cc1	-12%	?	10%	i	13%	-16%
CNC(=O)c1ccsc1NC(=O)c1ccc(S(=O)(=O)N2CCCc3ccccc32)cc1	-14%	?	9%	8.2µM*	23%	-3%
COc1cccc(N2CCN(C(=O)C3CCN(S(=O)(=O)c4c(C)noc4C)CC3)CC2)c1	·	i	·	i	·	·
C=CCn1c(-c2cccc(Cl)c2)n[nH]c1=S	16%	i	-3%[9.22 µM]	i	-3%	4%
Cc1ccc(CNC(=O)NC2COc3ccccc3C2)cc1 (centres undefined)	·	i	·	i	·	·
Cc1cccn2c(=O)c(/C=C(\C#N)C(=O)NC3CCS(=O)(=O)C3)c(N3CCC(C(N)=O)CC3)nc12 (centres undefined)	7%	i	·	i	?	13%
Cc1ccc(CNC(=O)Cc2ccc(-c3ccccc3)cc2)cc1	4µM*	i	1.2µM*	i	?	2.8µM*
CCOc1ccc(NC(=O)c2cc3cc4ccc(OC)cc4nc3o2)cc1	16%	i	?	i	12µM*	5%
COc1ccc(NC(=O)C2CCN(S(=O)(=O)c3ccc4c(c3)CCCC(=O)N4)CC2)cc1OC	·	i	·	i	·	·
COc1cc(CN(C)c2ncnc3sccc23)ccc1OC(F)F	-22%	8.2µM*	-5%	?	8%	-25%
O=C(c1[nH]c(C(F)(F)F)nc1-c1ccccc1)N1CCc2c([nH]c3ccccc23)C1	?	i	·	5.8µM*	·	4.6µM*
SMILES	HT1080-NT tox	KB-V1 MDR tox	SW480 rerep	KB-3-1 cytotox	MCF10A rereplic	HT1080 IDH1KD tx
CCOCCCn1c(=N)c(C(=O)NC2CCCC2)cc2c(=O)n3cccc(C)c3nc21	·	i	·	i	·	·
Cc1ccc(-c2csc3ncnc(N4CCc5ccccc5C4)c23)cc1	-9%	?	7%	i	18µM*	-25%
Cc1cccc(N2CCN(C(=O)c3c4c(nc5ccccc35)C(=O)N(C3CCCCC3)C4)CC2)c1C	·	i	·	i	·	·
Cc1csc(NC(=O)CSc2nnc(-c3ccoc3C)o2)n1	0%	i	7%	i	8%	1%
OC(c1ccccc1)c1ncc(-c2ccc(Oc3ccccc3)cc2)[nH]1 (centres undefined)	?	i	·	i	·	-27%
Cn1c(CN2CCCCC2)nc2cc(NC(=O)c3ccc(Cl)cc3)ccc21	?	?	?	?	23µM*	?
C=CC[C@H](CC(=O)N(CCO)Cc1ccccc1)C(=O)N[C@@H](COC(=O)[C@H](CC=C)CC(=O)OC(C)(C)C)Cc1c[nH]c2ccccc12	?	?	25%	?	23µM*	?
COc1ccc(NS(=O)(=O)c2ccc(OC)c(OC)c2)cc1OC	2%	21µM*	-6%	i	-1%	1%
CCN(C(=O)c1ccc2c(c1)N(Cc1cccc(Cl)c1)C(=O)c1ccccc1S2=O)c1ccccc1 (centres undefined)	·	i	·	?	·	·
Cc1ccc(C(=O)Nc2nc(-c3ccccn3)cs2)o1	-17%	i	14%	?	1%	?
CCN(CC)CCCNC(=O)CSc1c2c(nc3cc(Cl)ccc13)CCCC2	23µM*	i	?	i	117%	23µM*
CCOC(=O)c1ccc(-c2c(-c3ccc(OC)cc3)oc(=O)c3cc(OC)c(OC)cc23)cc1F	10%	i	19%[9.22 µM]	i	-3%	11%
COc1cc(OC)c(OC)cc1CN1CCc2nc(Nc3ccc4c(c3)OCCO4)ncc2C1	·	i	·	i	·	·
CN(CC(=O)Nc1ccc(F)cc1)C(=O)c1cccc(NS(=O)(=O)c2ccccc2)c1	3%	i	-10%	i	-6%	1%
O=C(/C=N/O)NCc1cccnc1	0%	i	13µM*	i	15µM*	17%
CCOc1ccccc1NC(=O)N1CCc2c(sc(C)c2CC)C1c1ccccc1 (centres undefined)	·	?	·	i	·	·
CCCCCCn1c(O)c(/C=C2\C=NN=C2c2ccccc2)sc1=S	-13%	?	?	i	?	?
COc1ccc(CN2CCN(C(=O)CCC(=O)c3ccc(C)s3)CC2)cc1OC	11%	4.1µM*	-3%	i	11%	12%
CC1CCCCN1C(=O)CSc1nnc(-c2ccccc2O)o1 (centres undefined)	-10%	?	?	13µM*	11%	-20%
COc1ccc(-c2csc(NC(=O)c3ccccc3NS(=O)(=O)c3ccc(C)cc3)n2)cc1	?	2.3µM*	2%	2.6µM*	?	?
O=S(=O)(c1ccc2c(Cl)cccc2c1)N1CCN(c2nc(-c3cccs3)nc3ccccc23)CC1	24%	·	·	·	·	7%
O=[N+]([O-])c1ccc(N2N=C(c3ccco3)CC2c2ccccc2)cc1 (centres undefined)	5%	i	?	i	8.2µM*	2%
CCN(CC)c1ccc(NC(=O)CN2C(=O)c3cccnc3Oc3ccccc32)c(C)c1	·	i	·	i	·	·
Cc1ccccc1-n1c(C)n[nH]c1=S	13µM*	i	15µM*	i	9.2µM*	?
CCc1nnc(NS(=O)(=O)c2ccc(NC(=S)NC(=O)c3ccc(OC)cc3)cc2)s1	0%	?	-42%	i	0%	-14%

Assay outcomes (PubChem)
